Screening results (PubChem BioAssay)
Only some compounds are listed: those with a hit (about 1.6% of all), similar ones and a draw of the others.
RXFP1 antagonist: blocks the human relaxin receptor RXFP1. HEK293-RXFP1, relaxin-stimulated cAMP HTRF, 30 min; stronger effect = lower value. Q9HBX9. activity change, negative = inhibition, % at 57.5 µM. AID 1259400. 0.59% of 350,000 active;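 active = activity change of -60% or lower, but not beyond a set lower limit; inconclusive = change between -60% and -40%, or beyond the set limit; inactive = change above -40%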; note: % is set by controls: 0 for no effect and ±100 for the full control effect
Target sequence (Q9HBX9 whole entry, looked up): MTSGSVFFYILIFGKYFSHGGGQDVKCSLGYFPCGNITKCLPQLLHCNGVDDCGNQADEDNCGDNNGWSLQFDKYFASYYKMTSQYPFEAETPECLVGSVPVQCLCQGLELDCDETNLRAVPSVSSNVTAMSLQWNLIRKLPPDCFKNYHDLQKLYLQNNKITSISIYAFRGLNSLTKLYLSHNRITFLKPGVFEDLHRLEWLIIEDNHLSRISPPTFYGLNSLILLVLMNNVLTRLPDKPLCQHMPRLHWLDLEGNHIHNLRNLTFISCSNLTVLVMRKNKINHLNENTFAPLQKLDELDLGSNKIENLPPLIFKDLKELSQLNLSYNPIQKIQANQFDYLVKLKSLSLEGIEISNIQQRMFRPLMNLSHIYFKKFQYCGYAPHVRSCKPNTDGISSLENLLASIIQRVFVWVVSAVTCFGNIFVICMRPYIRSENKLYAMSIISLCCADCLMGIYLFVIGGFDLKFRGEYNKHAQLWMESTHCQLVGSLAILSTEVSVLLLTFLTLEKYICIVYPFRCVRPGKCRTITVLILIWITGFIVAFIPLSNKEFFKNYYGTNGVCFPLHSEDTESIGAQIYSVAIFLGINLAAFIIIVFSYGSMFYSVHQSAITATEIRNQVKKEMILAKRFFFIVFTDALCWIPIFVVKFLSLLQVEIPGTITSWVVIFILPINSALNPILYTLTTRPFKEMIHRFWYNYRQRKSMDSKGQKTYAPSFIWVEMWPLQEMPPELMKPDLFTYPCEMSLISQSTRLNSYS
RXFP1 agonist: RXFP1 (human) receptor agonism. HEK293T-RXFP1 cAMP TR-FRET, 30 min; response scale: percent of porcine relaxin response, buffer zero. Potency, µM (top dose mostly 57.5 µM), without a hit: at the highest dose activation, most hits filed as activators. 0.3% of 370,000 active. AID 2676; active = well fitted activation curve with a large enough effect; inconclusive = small, poorly fitted or top-dose-only effect; note: potency is the fitted concentration of half-maximal effect; % is set by controls: 0 for no effect and ±100 for the full control effect; nearly all actives have a fitted effect of over 60% in size
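HEK293T cells stably expressing RXFP1 were pretreated with the PDE4 inhibitor Ro 20174, exposed to compounds for 30 min at 37C, lysed, and cAMP was read by TR-FRET. Data normalized to buffer (basal) and 29 nM porcine relaxin (100%).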
Giardia killer: kills Giardia lamblia; Giardia lamblia trophozoite viability; activity change, % at 7.66 µM, hits read low; 0.15% of 340,000 active; AID 540267; in the data active = activity change below about -80%; inconclusive = between about -30% and that limit;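 note: parasites exposed to compound for two days anaerobically before the ATP read; % is set by controls: 0 for no effect and ±100 for the full control effect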
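Trophozoite viability was measured as ATP-dependent luminescence, read 15-30 min after reagent addition. Before that, parasites at 100 cells/well were exposed to compounds for 48 h, anaerobically, at 37 deg C.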
gsp agonist: agonists of gsp mutant (McCune-Albright syndrome). gsp mutant cells, cAMP HTRF, 30 min. 0.13% of 340,000 active. Potency, µM (doses to about 76.9 µM), without a hit: at the top dose activation (cAMP increase), hits mostly activators; active = well fitted activation curve with a large enough effect; inconclusive = small, poorly fitted or top-dose-only effect, or another doubt; inactive = no such curve, though single readings can be large or run the other way; cell line not stated here;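 note: phosphodiesterase inhibitor Ro 20-1724 added with compounds to block cAMP breakdown; potency is the fitted concentration of half-maximal effect; nearly all actives have a fitted effect of over 60% in size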
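Cells in DMEM/10% FBS with G418 were pretreated with compounds in DMSO plus […] (300 uM stock) for 30 min at 37C. cAMP was measured by HTRF (cAMP-d2 plus anti-cAMP antibody-K) after 30 min at room temperature.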
gsp antagonist: antagonists of gsp mutant (McCune-Albright syndrome); gsp-mutant cells, cAMP HTRF, 30 min; Potency, µM (series often up to 76.9 µM), without a hit: top-dose activity change, negative = inhibition, actives largely listed as inhibitors; 0.4% of 340,000 active; AID 624288; calls by dose curve; cell line not stated here;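 note: intracellular cAMP measured with PDE inhibitor Ro 20-1724 present during compound exposure; potency is the fitted concentration of half-maximal effect; % is set by controls: 0 for no effect and ±100 for the full control effect; nearly all actives have a fitted effect of over 65% in size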
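HTRF cAMP measurement after 30 min RT detection following 30 min, 37C compound treatment alongside […] (added as 300 uM solution) in G418-selected cells seeded at 2000/well and grown 16–24 h.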
FBPA coupling cs: inhibits coupling enzyme system, counter-screen for aldolase hits; coupling enzyme system counterscreen, AmpLite Red fluorescence; activity change, negative = inhibition, % at 58.2 µM, hits read low; 0.67% of 290,000 active; in the data active = activity change below about -30%; note: % is set by controls: 0 for no effect and ±100 for the full control effect
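Counterscreen of the coupled detection system alone, without aldolase: glyceraldehyde-3-phosphate coupling enzymes plus AmpLite Red readout. Compounds at 57.5 uM final, 10 min RT preincubation, 20 min RT reaction, fluorescence 525/598 nm.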
Numbers without * were called inactive; ? = inconclusive; / = no result shown; ! = repeats disagree; [ ] = dose if it differs, or a comment.

SMILES | RXFP1 antagonist | RXFP1 agonist | Giardia killer | gsp agonist | gsp antagonist | FBPA coupling cs
COc1cc(C(=O)N/N=C/c2ccc(OC(=O)c3ccccc3Cl)cc2)ccc1O | -91* | 0% | 4 | -30% | -31% | 0
COC(=O)c1c(C)nc2ccccc2c1C(=O)O | / | 1% | 7 | 9% | 8% | -4
CCc1ccc([C@@H]2CC=C(C(=O)O)[C@H](c3ccccc3F)N2S(=O)(=O)c2ccc(C)cc2)cc1 | / | 0% | -2 | -105% | -18% | /
COC(=O)c1ccccc1NC(=O)CSc1c2c(nc3ccc(Cl)cc13)CCCC2 | 26 | 4% | / | / | / | /
CCc1ccc(C2C(C#N)=C(N)SC(N)=C2C#N)cc1 | 3 | 13% | 9 | 40µM* | -19% | -16
O=C1c2sc3nc4n(c(=O)c3c2CCC1Br)CCCCC4 (stereo not given) | -11 | 4% | -10 | 5%[15.4 µM] | -1% | -62*
COc1ccc2cccc(CCNC(C)=O)c2c1 | 10 | / | / | / | / | /
N#C/C(=C(/O)c1ccccc1F)c1nc2cc(C(F)(F)F)ccc2s1 | -7 | 0% | 9 | 24% | ? | 2
O=C(/C=C/c1ccc(Cl)cc1Cl)NCCSc1ccccc1 | -18 | 0% | 6 | ? | 45µM* | -1
C/C(O)=C(/C#N)c1nc2ccccc2[nH]1 | -7 | 0% | -14 | 3% | -3% | 2
CCC1(CC)Cc2ccccc2-c2[nH]c(=S)[nH]c(=O)c21 | 47 | / | 4 | 6.3µM* | 11% | /
Cc1cccc(C)c1NC(=O)CSc1ncc2c(n1)-c1ccc(Cl)cc1N(Cc1ccccc1)S2(=O)=O | 18 | 10µM* | / | / | / | /
CCCC[C@]12Cc3ccccc3C(O1)c1c(cc(-c3ccccc3)oc1=O)O2 | / | 9%[11.5 µM] | / | / | / | -31*
Cc1ccc(-n2nnnc2CNC(=O)c2ccc([N+](=O)[O-])o2)cc1C | 3 | 2% | ? | 7% | 12% | /
O=C(NCc1ccco1)c1cccn2c(=O)c3cc4ccccc4cc3nc12 | / | 0% | / | / | / | -31*
CCCCCCOc1ccc(C2C(=O)N(C3CCCCC3)CC(=O)N2C2CCCCC2)cc1 (stereo not given) | -18 | -1% | / | / | / | /
CCCNC(=O)c1cnn2c(C)c(Cc3c(C)cc(C)cc3C)c(C)nc12 | ? | 0% | / | / | / | /
Cn1c(=O)c2c(ncn2CC(=O)OCC(=O)Nc2cccc(Cl)c2)n(C)c1=O | -11 | 20% | 37 | 4%[15.4 µM] | / | -3
CN(C(=O)c1cncc(Br)c1)c1c(N)n(Cc2ccccc2)c(=O)[nH]c1=O | -70* | 0% | -19 | 8%[15.4 µM] | 4% | /
CC(C(=O)N1CCN(Cc2ccc3c(c2)OCO3)CC1)c1ccc([N+](=O)[O-])cc1 (stereo not given) | -19 | 2% | -6 | -2%[15.4 µM] | 11µM* | 4
CN(C)S(=O)(=O)N1CCC(Oc2cccc(C(=O)NCCC3=CCCCC3)c2)CC1 | -15 | -3% | -16 | -38% | 35µM* | 2
C/C(CC(=O)N1CCCC1)=N\NC(=O)c1cc2ccccc2cc1O | -25 | 3% | 3 | -17% | -23% | -65*
CCCN1C=CC(=C2C(=O)c3ccccc3C2=O)C=C1 | -10 | 0% | -97* | -54% | -15% | -4
CCOC(=O)C1CCN(C(=O)c2oc3ccc(S(=O)(=O)N4CC(C)CC(C)C4)cc3c2C)CC1 (stereo not given) | -5 | 2% | 0 | -1% | -18% | 1
O=C(c1ccccc1F)N(Cc1cccnc1)Cc1cc2cc3c(cc2[nH]c1=O)OCCO3 | -1 | -3% | -2 | ? | -2% | -2
SMILES | RXFP1 antagonist | RXFP1 agonist | Giardia killer | gsp agonist | gsp antagonist | FBPA coupling cs
CC(C)(Oc1ccc(Cl)cc1)C(=O)OCCCOC(=O)C(C)(C)Oc1ccc(Cl)cc1 | -23 | / | / | / | / | /
CCOC(=O)C1CCN(C(=O)CN2C(=O)CSc3ccc(S(=O)(=O)N4CCOCC4)cc32)CC1 | 11 | 21% | -12 | 3.5µM* | 5% | /
Cc1ccc(C)c(N2CCN(C(=O)c3cc(C)nc4c3c(C)nn4-c3ccccc3)CC2)c1 | -15 | 1% | / | / | / | /
O=C(O)CCC(=O)N1N=C(c2ccc(Br)cc2)CC1c1ccc(Br)cc1 (stereo not given) | -4 | 3% | 14 | 8% | ? | 6
CCc1ccc(/C=C2\CN(CC)Cc3c2nc2ccccc2c3C(=O)O)cc1 | -9 | -3% | -12 | -7% | 10% | -34*
COc1nc(N(C)C)nc(N(OC)S(=O)(=O)c2ccccc2Cl)n1 | -7 | 1% | 31 | -18% | -4% | 1
O=C(Nc1ccccc1N1CCCC1)c1ccc([N+](=O)[O-])o1 | 6 | -3% | ? | 5% | -5% | /
CC(=O)Nc1ccc(S(=O)(=O)NCC2CC3CCC2C3)cc1 (stereo not given) | 10 | / | 53 | -16% | -9% | /
COC(=O)C1=C[C@@H](C(=O)OC)C2C3=C(C(=O)[C@@]2(C)NC(=O)c2ccccc2)[C@H](C)[C@@H]2C(=O)N(C)C(=O)[C@@H]2[C@@H]3C1 (stereo not given in full) | / | / | -4 | / | / | -2
CCCCNC(=O)c1cnn2c(C)c(Cc3c(C)cc(C)cc3C)c(C)nc12 | -61* | 1% | / | / | / | /
O=C(NNc1cc(Br)c(O)c(Br)c1)c1ccccc1 | -96* | 0% | -4 | 5%[15.4 µM] | 0% | -21
Oc1ccc(O)c(Cc2nc3ccccc3s2)c1 | -77* | -3% | 3 | -23% | 3% | 0
CCN(CC)C(=O)CSc1nnc2sc3ccccc3n12 | -16 | 6% | -5 | ? | -1% | 0
O=C(NCCO)Nc1ccc2nc(-c3ccco3)c(-c3ccco3)nc2c1 | / | 14% | / | / | / | -36*
CC(C)Cn1c(N)c(C(=O)COC(=O)[C@@H]2CCCN2C(=O)c2cccs2)c(=O)n(C)c1=O | 12 | 1% | 2 | 13µM* | -7% | 1
Cc1n[nH]c(C)c1S(=O)(=O)N1CCCC(C(=O)N2CCN(c3ccc(Cl)cc3)CC2)C1 (stereo not given) | -31 | -3% | -14 | -45% | 35µM* | 5
CCC(=O)N1CCN(c2ccccc2NC(=O)c2ccc([N+](=O)[O-])o2)CC1 | 11 | 5% | -90* | -8%[15.4 µM] | -13% | 5
COC(=O)[C@@H](NC(=O)N1CCc2nc(COc3ccccc3)c3c(c2C1)CO[C@@H](C)C3)C(C)C | / | / | / | / | / | 1
Cc1c(-c2nnc(SCC(=O)O)n2-c2ccccc2Br)nnn1-c1ccccc1 | -6 | 3% | -16 | -14% | 4% | 2
Cc1n[nH]c(=S)n(NC(=O)CC(=O)Nn2c(=S)[nH]nc(C)c2=O)c1=O | -11 | -1% | 9 | -22%[15.4 µM] | / | -43*
O=[N+]([O-])c1nn(-c2ccc3c(c2)OCCO3)n(O)c1=NCCCO | 10 | 1% | ? | 1% | 7% | -1
CC(=O)N1CCOc2ccc(S(=O)(=O)NCCc3ccc(Cl)cc3)cc21 | -68* | 0% | 6 | -15% | 2% | 1
